Source: PubChem
Only some compounds are listed: those with a hit (about 1.3% of all), similar ones and a draw of the others.
MEP2 TOR yeast – alters MEP2-GFP fluorescence in TOR pathway yeast screen | S. cerevisiae MEP2-GFP strain, flow cytometry GFP, 3 h; 100% = DMSO control level | GFP response vs DMSO, % at 10 µM | 0.51% of 330,000 active | AID 2016;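 active = GFP response versus DMSO above a set limit, roughly screen mean plus 3 SD, cut at about 180% in these data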;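 note: median GFP fluorescence of the barcode-gated MEP2-GFP cells per well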
RPL19A-GFP yeast – modulators of TOR pathway RPL19A-GFP in S. cerevisiae | S. cerevisiae RPL19A-GFP strain, flow cytometry, 3 h; hits give low values | percent response vs DMSO, % at 10 µM | 0.3% of 330,000 active | AID 2025;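 active = percent response vs DMSO below 50%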;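 note: median channel GFP fluorescence of the barcoded RPL19A-GFP strain; ratio of sample median GFP to plate DMSO average so 100% = DMSO; lower means less RPL19A-GFP as with rapamycin TOR inhibition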
Efflux pump mplx – antifungal efflux pump inhibition, Nile Red retention; S. cerevisiae Candida pump triplex; inhibition, % at 10 µM; 0.44% of 330,000 active; AID 485275;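 active = plate passing quality check with inhibition over a set limit, or well fluorescence over plate mean plus 4 SD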;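 note: Nile Red retained in pooled yeast measured as flow cytometry median fluorescence; 0% = buffer negative control and 100% = Enniatin B positive control; higher means more Nile Red kept so more efflux inhibition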
CIT2 TOR yeast – yeast TOR pathway CIT2-GFP modulation; GFP response vs DMSO, % at 10 µM; S. cerevisiae CIT2-GFP strain, flow cytometry, 3 h; 100 means same as DMSO wells; 0.065% of 320,000 active; AID 2029;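 active = GFP response relative to DMSO above a set limit, near the screen mean plus 3 SD, cut at about 150% in these data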;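 note: ratio of well median GFP fluorescence to mean of DMSO wells on the plate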
AGP1 TOR yeast – yeast TOR pathway AGP1-GFP modulation. GFP response vs DMSO, % at 10 µM. S. cerevisiae AGP1-GFP multiplex flow cytometry, 3 h; GFP as percent of DMSO wells. AID 2066. 0.02% of 320,000 active;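 active = GFP response relative to DMSO above a set limit, near screen average plus 3 SD, cut at about 150% in these data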;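 note: median GFP channel fluorescence of the gated AGP1 strain per well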
LAP4-GFP MLPCN – modulators of TOR pathway LAP4-GFP in S. cerevisiae; 0.34% of 320,000 active; S. cerevisiae LAP4-GFP multiplex, flow cytometry GFP, 3 h; median GFP as percent of DMSO wells; GFP response vs DMSO, % at 10 µM;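 active = GFP response vs DMSO above a set limit, about the screen mean plus 3 SD, cut at about 150% in these data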
LAP4-GFP pick2 – second confirmation of modulators of TOR reporter LAP4-GFP in yeast | shares compounds with LAP4-GFP MLPCN | S. cerevisiae LAP4-GFP strain, flow cytometry GFP, 3 h | GFP response vs DMSO, % at 10 µM | 20% of 590 active;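 active = GFP signal as percent of the solvent control above about 150%, meaning raised reporter expression, limit read from the data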;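 note: ratio of well median GFP fluorescence to plate DMSO mean so 100% = DMSO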
MEP2-GFP pick2 – reconfirmed MEP2-GFP TOR pathway modulator in yeast; shares compounds with LAP4-GFP MLPCN; S. cerevisiae MEP2-GFP strain, flow cytometry GFP, 3 h; GFP response vs DMSO, % at 10 µM; 10% of 590 active; AID 2622;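 active = GFP signal above 150% of the solvent control wells, that is a rise of more than half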;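 note: median channel GFP fluorescence of all gated yeast cells per well; ratio of median GFP to plate DMSO average so 100% = DMSO level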
RPL19A GFP CP2 – second confirmation of modulators of TOR reporter RPL19A-GFP in yeast. shares compounds with LAP4-GFP MLPCN. S. cerevisiae RPL19A-GFP strain, flow cytometry GFP, 3 h; hits give low values; 100% means same as DMSO wells. GFP response vs DMSO, % at 10 µM. 3% of 590 active. AID 2623;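 active = under 65% GFP response relative to DMSO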;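 note: median GFP channel fluorescence per well over the all cells gate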
CIT2-GFP pick2 – reconfirmed modulator of CIT2-GFP TOR reporter in yeast. shares compounds with LAP4-GFP MLPCN. S. cerevisiae CIT2-GFP strain, flow cytometry GFP, 3 h; DMSO control wells read 100%. GFP response vs DMSO, % at 10 µM. 8% of 590 active. AID 2624;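 active = GFP response vs DMSO above about 150%, limit read from the data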;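 note: median green fluorescence per well over all gated yeast cells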
AGP1 GFP CP2 – second confirmation of modulators of TOR reporter AGP1-GFP in yeast. percent response vs DMSO, % at 10 µM. S. cerevisiae AGP1-GFP strain, flow cytometry GFP, 3 h. 590 tested, under 10 active. shares compounds with LAP4-GFP MLPCN;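 active = over 150 percent of DMSO response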;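 note: median GFP channel fluorescence over all cells without mother daughter split; sample median GFP divided by mean DMSO control so 100% equals DMSO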
Yeast autofluor – compound is autofluorescent in yeast s288c cells; fluorescence change (kMESF span) at 33 µM; shares compounds with LAP4-GFP MLPCN; AID 2757; S. cerevisiae s288c, 520 nm autofluorescence, flow cytometry, 3 h; hits give high values; zero means same as solvent-only cells; 610 tested, under 10 active;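 active = fluorescence span over the dose series, or activity score, above about 33, limit read from the data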
Starred values were filed as active, the others as inactive; x = no result shown; + = active, no number.

SMILES | MEP2 TOR yeast | RPL19A-GFP yeast | Efflux pump mplx | CIT2 TOR yeast | AGP1 TOR yeast | LAP4-GFP MLPCN | LAP4-GFP pick2 | MEP2-GFP pick2 | RPL19A GFP CP2 | CIT2-GFP pick2 | AGP1 GFP CP2 | others
NC1=NC[C@@H](Cc2ccc(O)cc2)N1CCc1cc(C(F)(F)F)cc(C(F)(F)F)c1 | 95 | 99 | 0 | 126 | 90 | 136 | x | x | x | x | x
Cc1ccc(NC(=O)CCn2cnc3ccccc3c2=O)cc1 | 98 | 98 | 0 | 89 | 103 | 95 | x | x | x | x | x
O=C(N[C@@H](Cc1ccccc1)C(=O)CCl)OCc1ccccc1 | 88 | 100 | 0 | 61 | 77 | 151* | 140 | 103 | 96 | 90 | 96
CCN(C(=O)c1ccc(NC(=O)c2ccco2)cc1)c1ccccc1 | 94 | 103 | 0 | 99 | 88 | 67 | x | x | x | x | x
CCN1CCN(C(CNS(=O)(=O)c2ccc(F)cc2)c2cccnc2)CC1 (stereo not given) | 108 | 99 | 0 | 154* | 104 | 96 | 97 | 98 | 98 | 108 | 100
O=C(Sc1cccc2cccnc12)c1ccccc1Br | 105 | 94 | 0 | 89 | 82 | 166* | x | x | x | x | x | Yeast autofluor=0.21
CC(=O)N1CCc2cc(S(=O)(=O)CCC(=O)NCc3ccc(F)cc3)ccc21 | 122 | 59 | 0 | 101 | 17 | 85 | 106 | 105 | 98 | 97 | 102
CCOC(=O)COc1ccccc1/C=C\[N+](=O)[O-] | 91 | 72 | 0 | 74 | 76 | 188* | 140 | 122 | 96 | 113 | 101
O=C(CCCc1ccccc1)NCc1ccc(Cl)cc1 | 113 | 108 | 0 | 100 | 102 | 108 | x | x | x | x | x
O=C1CC(c2ccccc2)Sc2ccccc2N1 (stereo not given) | 100 | 101 | 0 | 129 | 99 | 100 | x | x | x | x | x
C/C(=N/NS(=O)(=O)c1ccc(Br)cc1)c1ccc(NC(=O)c2ccc(C)o2)cc1 | 102 | 96 | 0 | 101 | 101 | 97 | x | x | x | x | x
O=C(NCC(c1ccc(F)cc1)N1CCOCC1)c1ccccc1F (stereo not given) | 96 | 98 | 0 | 101 | 107 | 110 | x | x | x | x | x
C#CCOCCOCCOCCNc1nc(N2CCN(C(=O)CCCCCCCCCCNC(=O)[C@@H](CCSC)n3cc(CCO)nn3)CC2)nc(N2CCN(C(=O)CCCCCCCCCCNC(=O)[C@H](CCC(=O)O)n3cc(CCCCCN)nn3)CC2)n1 | 109 | 93 | 0 | 97 | 102 | 99 | x | x | x | x | x
Cc1ccccc1/C=C/c1cc[n+](C)cc1 | 96 | 98 | 0 | 105 | 94 | 104 | x | x | x | x | x
CC(C)c1cc(-c2cc(C(=O)Nc3ccccc3)on2)nc(NCC2CC2)n1 | 107 | 92 | 0 | 80 | 91 | 104 | 99 | 106 | 100 | 93 | 99
CCCCOc1ccc(C(=O)N(Cc2ccco2)C2CCS(=O)(=O)C2)cc1 (stereo not given) | 108 | 101 | 0 | 103 | 100 | 101 | x | x | x | x | x
On1ccccc1=S | 111 | 97 | 0 | 100 | 99 | 260* | 181* | 118 | 95 | 139 | 95 | Yeast autofluor=0.1
CCOP(=O)(OCC)C(Nc1cccc([N+](=O)[O-])c1)c1ccc(OC)cc1 (stereo not given) | 138 | 58 | 0 | 94 | 40 | 99 | 100 | 102 | 101 | 109 | 102
Cc1sc(N)c(C(=O)c2ccccc2Cl)c1C | 97 | 91 | 0 | 83 | 94 | 107 | x | x | x | x | x
COc1ccc(N2CCN(CC(=O)Nc3ccc(-n4cnnn4)cc3)CC2)cc1 | 96 | 100 | 0 | 107 | 101 | 97 | x | x | x | x | x
CCOc1ccc(NC2=C(Cl)C(=O)N(Cc3ccccc3)C2=O)cc1 | 97 | 94 | 0 | 89 | 95 | 99 | x | x | x | x | x | Yeast autofluor=0.2
CN1CCN(c2nc(-c3ccccc3)c3cc(Cl)ccc3n2)CC1 | 100 | 92 | 0 | 82 | 92 | 91 | x | x | x | x | x
S=c1[nH]nc(-c2ccco2)n1/N=C/c1ccc(Cl)cc1Cl | 216* | 101 | 0 | 102 | 99 | 120 | 102 | 100 | 99 | 99 | 94
Cc1ccc(N=c2ssnc2Cl)cc1 | 99 | 89 | 0 | 81 | 78 | 163* | 141 | 117 | 95 | 117 | 96 | Yeast autofluor=0.8
COc1cccc(CNC(=O)c2ccc3c(c2)N(C)CCS3)c1OC | 759* | 64 | 0 | 161* | 154* | 258* | 99 | 100 | 99 | 99 | 97
CC(Oc1ccc(Cl)cc1)C(=O)NCC1CCCO1 (stereo not given) | 101 | 99 | 0 | 99 | 99 | 94 | x | x | x | x | x
CC1=CC(=O)c2c(O)ccc(O)c2C1=O | 139 | 96 | 1.0* | 100 | 101 | 195* | 196* | 276* | 103 | 132 | 97
Cc1cc(C)n(-c2ccc(C(=O)OCC(=O)NCc3ccc(F)cc3)cc2)n1 | 102 | 103 | 0 | 96 | 95 | 91 | x | x | x | x | x
Cc1cc(S(=O)(=O)NCCCN2CCOCC2)ccc1Br | 103 | 96 | 0 | 102 | 105 | 98 | x | x | x | x | x
CCOC(=O)c1c(C)oc2c1c(CN1CCN(C(=O)OCC)CC1)c(O)c1ccccc12 | 111 | 107 | 0 | 97 | 105 | 108 | x | x | x | x | x
